This note sets out measurements from PubChem BioAssay (NCI).

SMILES strings stand for the structures. About 83,000 compounds went through this panel and 20% of them were active in at least one assay; those are over-represented in the sample as a whole.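 Treatment: one concentration, 48 hours, 96-well format. Scoring: percent growth, with anything below 10 considered active.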 Values without a mark were called inactive. Active and inactive are the calls of the source.

The subject of the test is UO-31 renal. The test is described as follows: NCI-60 one-dose screen, 48 h (100 = growth as untreated, 0 = no growth, -100 = all killed). Particulars: 10 µM unless noted.
For the compound `CC[n+]1ccc2c(c1)C(=O)c1nccc3c1c-2nc1ccccc13`, the growth is 15.1%.
The figure for `COc1ccc(-c2csc(NC(=O)CN3CCN(c4cc5c(cc4F)c(=O)c(C(=O)O)cn5C4CC4)CC3)n2)cc1` is 21%; for `O=C1c2cc3c(cc2-c2c1c1cc(F)c(F)cc1c(=O)n2C[C@H](O)CO)OCO3` it is -56.8% (active); for `Cn1c2ccccc2c2c3c(c4c5ccccc5n(CCCCCC#N)c4c21)C(=O)N(O)C3=O` it is 2.03% (active).
For `CCOC(=O)c1c2c(n3ccc(NC(=O)CCN4CCOCC4)cc13)C(=O)c1ncccc1C2=O`, the growth was 36%.
The value for `Oc1ccccc1N=Cc1c(O)ccc2ccccc12` was 57%; that for `O=c1ccc2cc3ccccc3cc2[nH]1` was 76.4%.
`O=C(Nc1ccc(Oc2ccc(F)cc2)c(Cl)c1)c1cccnc1`: the growth is 80.9%.
The value for `CCCCCCCCCc1cc(CN2CCCCC2)c(O)c(CN2CCCCC2)c1` was 44.1%.
The value for `CC/C(Cc1ccccc1)=C(\c1ccc(OCCN2CCCC2)cc1)c1ccc(OC(C)=O)cc1` was 72.3%; that for `C=C1CC[C@@H]2[C@](C)(COC(C)=O)[C@H](OC(C)=O)CC[C@@]2(C)[C@@H]1CC(Nc1ccc(S(=O)(=O)Nc2nc(C)cc(C)n2)cc1)C1=CCOC1=O` (stereo not given in full) was 71.2%.
Consider `COc1ccc2c(c1)C(=O)/C(=C/c1cccc(OCC(=O)Nc3nc4c(s3)CCCC4)c1)O2`, for which the growth is -78.2% (active).
Take `O=C([C@@H](COCc1ccccc1)N1C(=O)[C@@H](N2C(=O)OC[C@@H]2c2ccccc2)[C@H]1/C=C/c1ccccc1)N1CCC(CCN2CCCCC2)CC1`: the growth was 69.3%.
Regarding `O=c1[nH]c(-c2ccccn2)nc2sc3c(c12)CCCCC3`, the growth is 32.6%.
As for `NC1=CC(=O)C(=O)c2ccccc21`, the growth is 71.3%.
The figure for `CN1CCOCCOCCOc2ccccc2NC(=O)c2nc(cnc2N)-c2ccc(cc2)S1(=O)=O` is 42.1%; for `COc1ccc(S(=O)(=O)NCCCNc2nccc(-c3c(-c4cccc(N)c4)nc4sccn34)n2)cc1` it is 76.4%; for `COc1ccccc1N1CCN(CCn2c(=O)c3c(c4ccccc4n3C)n(C)c2=O)CC1` it is 77.6%.
The figure for `COc1cnc2c(c1)C(=O)c1c-2n(CCCBr)c(=O)c2cc([N+](=O)[O-])ccc12` is -10.8% (active).
The figure for `O=C(C[C@@H](C(=O)NCc1cccc(C(F)(F)F)c1)N1C(=O)[C@@H](N2C(=O)OC[C@@H]2c2ccccc2)[C@H]1/C=C/c1ccccc1)NC1CCN(Cc2ccccc2)CC1` is 64.3%; for `CCCCCCNC(=O)Oc1ccc(/C(=C(\C)c2ccccc2)c2ccc(OCCN(CC)CC)cc2)cc1` it is 28.8%; for `CC#CC#Cc1cccc(=O)o1` it is 40.7%.
As for `CCCCCCCCCCCCNC(=O)[C@H]1CSC(c2ccc(OC)c(F)c2)N1` (stereo not given in full), the growth is -99.9% (active).
The figure for `O=C(CN1CCN(c2cc3c(cc2F)c(=O)c(C(=O)N/N=C/c2ccccc2)cn3C2CC2)CC1)N/N=C\c1ccccc1` is 53.3%; for `CNc1nc(C)c(-c2nc(Nc3cccc(S(N)(=O)=O)c3)ncc2F)s1` it is 1.38% (active).
The value for `CC1=CC(=O)CC(C)(C)[C@@]1(O)/C=C/[C@@H](C)O` was 95.3%; that for `CC(=O)Nc1ccc2c(c1)c(NC(C)=O)nn2C(=O)Nc1ccc(Cc2ccccc2)cc1` was 68.2%; that for `Cn1c2ccccc2c2c3c(c4c5ccccc5[nH]c4c21)C(=O)N(N)C3=O` was 34.8%.
The figure for `COc1cc(OC)c(/C=C/C(=O)c2c(OC)cc(OC)cc2OC)c(OC)c1` is 30.3%.
As to `CCCCCCCCCCCCCCCCCCNC(=O)[C@H]1CSC(c2ccc(OC)c(F)c2)N1` (stereo not given in full), the growth is 66.6%.
The value for `O=C1c2cc3c(cc2-c2c1c1cc(Cl)c(Cl)cc1c(=O)n2C[C@H](O)CO)OCO3` was -61.3% (active).
In the case of `COc1cc2nc3cc([N+](=O)[O-])ccc3c(NCCCNCC(C)(C)O)c2cc1OC`, the growth is 1.88% (active).
The figure for `CC(C)C1=C[C@@]23CC[C@@H]4[C@](C)(CCC[C@@]4(C)C(=O)OCC#CCN4CCCC4)[C@H]2C[C@@H]1[C@H]1C(=O)OC(=O)[C@H]13` is 78.3%; for `CN(C)c1ccc(/C=C(\C#N)c2nc3ccccc3s2)cc1` it is 90.7%; for `COc1ccc(Cl)cc1Nc1nc(C(F)(F)F)ccc1C(=O)N/N=C/c1cccnc1` it is 41.5%.
